# Measurements as given in the supplement of paper PMC6555819.
# System: VDR:RXRa (NR concentration 270 nM, RXRa partner concentration 90 nM)
# Experiment: PBM binding z-score (relative to random genomic background probes); higher = stronger binding; sequences stand for … in GC…GCGATTGACAGCGTAGAATGAAGG
# Description: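 Protein-binding microarray (Agilent 4x180K custom design, double-stranded 60-nt probes: 5' GC cap, 34-nt variable region, 24-nt constant primer region; full probe sequence given). Purified or IVT nuclear receptor:RXRα heterodimers (3:1 NR:RXRα, mostly 270:90 nM) or homodimers were incubated for 1 h in PBS with 2% milk and no ligand, then detected with Alexa488 antibodies. Fluorescence from o1-orientation probes (~5 replicates averaged) was converted to z-scores against 500 random hg19 background probes. Variable regions are seed direct-repeat (DR0–DR5) sites, all their single-nucleotide variants and half-site ablations.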
row,Sequence,PBM binding z-score
1,TCATATAGGTAAACAGGTGAAATTCCGTAAGTTA,1.35
2,CAAATTAGGTCACCGGAAGGTCAAAGTCCGCATG,5.86
3,CATACAGGGTCAGCTAGGCCAGATTAGGGACGGC,3.94
4,CCTTACGGGTCACTGACCGGTTATAGCATTTGGA,3.34
5,CCGAGTAGGTGATGGGGCATTCAGGCAACGGTGA,-0.461
6,ATCTCTAGGTAAAGATATTTCAGTGAATGCAAAT,0.441
7,CGAACTAGGTCACAGAGGTCAAAGTCCGTGCGTA,8.3
8,GCTAGTTGGTCAGTAAAAGGCCACACACCGGTCG,-0.219
9,GCTGCTTGGTCAACTGATGGTCAGCTAAAGCTCG,-0.687
10,TCTGCTAGGTCAACGATGGTCAGCTTATCTGCTA,1.63
11,TCTTGTAGATCCAAGGTTAAGAAAGCCGAAGCCT,0.448
12,CTCGAAAGGTCGTGCTAAGGTGAGTATACCAAAC,3.87
13,CAAACTAGGTCACAGAGGTCAAAGTACGTGCGTA,7.94
14,CAGCCTAGGACAGGGCCAGTATAGGAGGAACGTT,-0.833
15,CTACAAAGGTGAACAAGGTCGTTGATTACTATTC,6.38
16,CCTACTGGGCCAAAGATCATTGATTCCAATGCTC,-0.31
17,CGAACTAGGTCATTGACAGGGCAGTGAATAGTAA,2.15
18,CCTAGTAGTTGACCATAAGGGCAACCGAAGCTCG,0.633
19,AGTCAAAGTTCACCTAGGTAACGTAAGATATGCT,4.74
20,ATATGTAGGTTAAGGGTCAATCAGGTTGGTTCGC,5.61

row,Sequence,PBM binding z-score
1,ACAGACTGGTGAGTGAAGGTAACTCAGCTGGACG,-0.365
2,GCTAGTTGGTCTGTAAAAGGTCACACACCGGTCG,3.94
3,ATCGAAGGGTCGTGAGGTGAGTATACAGAAAGGC,2.38
4,CCTCGGAGGACAACGGGAGGTCAGAGCTGCCAGA,1.91
5,CGTCCAAGGTCAATGCTACGTCAGTGAAAGCATT,3.53
6,CTCGAAAGGTCGTGATCAGGTGAGTATACCAAAC,3.22
7,CCTACTTGGCCATTCAGAGGTCATTGATCATATG,4.04
8,CAAACTAGGTCACAGAGGTCTAAGTCCGTGCGTA,4.9
9,TCTTGTAGATCAACAGGAGGTGAAGAAAGATCGA,0.032
10,CCGAGTAGGTTATGCGGCATTCAGGCAACGGTGA,-0.251
11,CAGCCTAGGTTAGGGCCAGTATAGGAGGAACGTT,-0.611
12,ACTTGCGGGTCAACGAGGTTATAGCACGCGTATA,7.55
13,TGAATGAGGTTATAACATCAGGGAACGTTGCAAA,1.11
14,TCTAGTTGGTCAAAGGTCACACACTCGAAATGCG,5.37
15,TCATATAGCTAATACAGGTGAAAGTCGGCATCTA,0.529
16,AGAATGAGGTTATACGTAGATCATGGAAGAAAGT,1.72
17,AGAATGAGGTTATTAAGATAAGGGAATTGCGGTC,1.3
18,CCTTACGGGTCCCGAGGTTATAGCACGACGAGCG,0.198
19,ATCTCTAGGTATAAGTTCAGTGAATCCCGAGGAT,0.837
20,CGTCCAAGGTCATAGGAGATCAGTGAAGACAGAT,4.3
